Drawing on PubChem BioAssay (NCI), this text covers growth inhibition for 19 molecules.

Test [1] is described as follows: NCI Yeast Anticancer Drug Screen. Data for the rad50 strain (AID 155).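 Further: 0% = growth of vehicle-only cultures of the same strain.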 The following applies: S. cerevisiae rad50 strain growth inhibition; at 50.0 µM; stronger effect = higher value. The procedure, abridged: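 A DNA repair-deficient yeast mutant serves as the test organism; compound-induced growth inhibition is calculated against vehicle-treated cells.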
Test [2] is described as follows: NCI Yeast Anticancer Drug Screen. Data for the mec2-1 strain (AID 157). The note with it: S. cerevisiae mec2-1 strain, at 50.0 µM, stronger effect = higher value. In short, it runs like this:
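Cells of the genetically defined mec2-1 yeast strain are incubated with test compound. Inhibition of growth is calculated against vehicle-treated controls.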

Test [3] in a line: NCI Yeast Anticancer Drug Screen. Data for the sgs1 mgt1 strain (AID 161).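 Further: 0% = growth of cultures given vehicle only.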 The following applies: S. cerevisiae sgs1 mgt1 strain, at 50.0 µM, stronger effect = higher value. In short, it runs like this: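 Test agents were incubated with a DNA-repair-mutant yeast strain. Growth was then read and compared against vehicle-treated controls.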
A short description of test [4]: NCI Yeast Anticancer Drug Screen. Data for the cln2 rad14 strain (AID 165).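 Further: 0% = growth equal to vehicle treated cultures.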 The following applies: S. cerevisiae cln2 rad14 strain, at 50.0 µM, stronger effect = higher value. The procedure, abridged:
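The screen exposed genetically defined yeast (cln2 rad14) to test compounds and scored growth inhibition relative to vehicle-treated controls.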

Test [5] in a line: NCI Yeast Anticancer Drug Screen. Data for the bub3 strain (AID 167). The note with it: S. cerevisiae bub3 mutant strain, at 50.0 µM, stronger effect = higher value. The procedure, abridged: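 Inhibition values come from growth of compound-treated mutant yeast normalised to vehicle-treated controls.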
Test [6] is described as follows: NCI Yeast Anticancer Drug Screen. Data for the mlh1 rad18 strain (AID 175). The following applies: S. cerevisiae mlh1 rad18 strain growth inhibition; at 50.0 µM; stronger effect = higher value. In short, it runs like this: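 Compound-treated yeast growth, normalised to vehicle controls. Strain bears defined DNA repair mutations.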

Compounds without any hit were thinned out: in the full panel of roughly 79,000, 15% have a hit. Values without a mark were called inactive. The source made the active and inactive calls. No stated cut-off is given here; in the data, active means growth inhibition above about 70%; inactive means the rest.

Turning to `CCC1(C(C)c2ccccc2)C(=O)NC(=O)NC1=O` (centres undefined), the growth inhibition in test [1] was 0%; in test [2] it was 6.1%; in test [3], 1.8%; in test [4], 46.1%; in test [5], 16.6%; in test [6], -3.55%.

With `Cc1cc(Cl)ccc1[NH-].Cc1cc(Cl)ccc1[NH-].[Cl][Pt+2][Cl]`, the growth inhibition in test [1] was 35.3%; in test [2] it was 12.6%; in test [3] it was 30.8%; in test [4], 2.05%; in test [5], 18.3%; in test [6], 30.2%.

Take `C=CC(N)=O` (tested in a mixture with another compound): the growth inhibition in test [1] was 1.15%; in test [2], -7.1%; in test [3], 8.2%; in test [4] it was 0.4%; in test [5] it was 15.8%; in test [6], 2.2%.

In the case of `C[C@]12C=CC(=O)C=C1CC[C@@H]1[C@@H]2C(=O)C[C@]2(C)C(=O)CC[C@@H]12`, the growth inhibition in test [1] was -11.4%; in test [2], -19.1%; in test [3] it was 2.05%; in test [4], -1.85%; in test [5], -4.4%; in test [6], 4.95%.

In the case of `COC1CC(OC2OC(CO)C(O)C(O)C2O)/C(=C\C#N)C(O)C1OC` (centres undefined), the growth inhibition in test [1] is 1.95%; in test [2], -3.05%; in test [3], 1.8%; in test [4], 9.25%; in test [5] it was 2.35%; in test [6], -58.2%.

For the molecule `CC(C)CC1N=C(NN=C2CCCCC2)SP1(=O)NNc1ncccn1` (centres undefined), the growth inhibition was 1.25% in test [1]; 7.15% in test [2]; 12.5% in test [3]; 2.35% in test [4]; 0.4% in test [5]; -0.1% in test [6].

Regarding `O.O=C(O)C(=O)O.[NH2-].[Zn]`, the growth inhibition in test [1] was -14.6%; in test [2], 9.25%; in test [3], -6.5%; in test [4], 35.1%; in test [5], -2.3%; in test [6], -2.05%.

For the molecule `O=NO.O=NO.[NH-]C1CCCCC1[NH-].[Pd+2]` (centres undefined), the growth inhibition in test [1] was -11.2%; in test [2], 13.1%; in test [3], 15.2%; in test [4], 21.2%; in test [5], 9.05%; in test [6] it was -0.3%.

As to `O=C(NCCN1CCOCC1)c1ccc2cc(C(=O)N3CC(CCl)c4ccc([N+](=O)[O-])cc43)[nH]c2c1` (centres undefined), the growth inhibition is 88.5% (active) in test [1]; 92.2% (active) in test [2]; 88% (active) in test [3]; 88.8% (active) in test [4]; 89.8% (active) in test [5]; 89.9% (active) in test [6].

Turning to `[N-]=[N+]=NC1=C(N=[N+]=[N-])c2cccc3cccc(c23)C1=O`, the growth inhibition was 46.3% in test [1]; 29.1% in test [2]; 55.3% in test [3]; 55.6% in test [4]; 21.1% in test [5]; 81.9% (active) in test [6].

For `CC(O)CCC(=O)c1ccoc1` (centres undefined), the growth inhibition was 6.4% in test [1]; 10.7% in test [2]; 1.45% in test [3]; 8.15% in test [4]; 14.3% in test [5]; -71.7% in test [6].

Consider `CC1OP(=S)(N2C(=O)c3ccccc3C2=O)OC2CCCCC12` (centres undefined), for which the growth inhibition in test [1] was 11.8%; in test [2] it was 15.6%; in test [3] it was 4.4%; in test [4], -26.4%; in test [5] it was 10.2%; in test [6], -5.9%.

Regarding `OC(c1ccccc1)C(NC1CCCCC1)c1ccccc1` (centres undefined), the growth inhibition in test [1] was -4.5%; in test [2], -18.6%; in test [3], -0.75%; in test [4] it was -24.2%; in test [5] it was -6.3%; in test [6] it was -56%.

As to `CC(Cc1ccccc1)NC(=O)/C=C/C(=O)O` (centres undefined), the growth inhibition in test [1] is 5.9%; in test [2], 4.25%; in test [3], 9.6%; in test [4], -6.95%; in test [5] it was 36.8%; in test [6] it was 11.9%.

Take `S=C(N/N=C/c1ccc(Cl)cc1)NC1CN2CCC1CC2` (centres undefined): the growth inhibition in test [1] is -1.6%; in test [2] it was 9.6%; in test [3], -22.1%; in test [4], -15.8%; in test [5], -7.9%; in test [6] it was 11.7%.

As to `CC(C)CC1N=C(N(C)N=O)OP1(=O)NNc1ncccn1` (centres undefined), the growth inhibition in test [1] was -5.5%; in test [2] it was -14.9%; in test [3] it was -15.4%; in test [4], 6.65%; in test [5] it was 13.8%; in test [6], 13.9%.

Regarding `O=NN(CCF)C(=O)NCCO`, the growth inhibition in test [1] was 1.9%; in test [2] it was -7.3%; in test [3] it was 7.75%; in test [4] it was 12.4%; in test [5] it was 1.75%; in test [6], -32.2%.

In the case of `O=P(O)(O)SP(=O)(O)O.[Co]`, the growth inhibition in test [1] is 22.2%; in test [2] it was 6.9%; in test [3] it was 11.2%; in test [4], -8.9%; in test [5], -12.8%; in test [6], 14.2%.

`N#CS.[Cr+3].[NH-]CC[NH-].[NH-]CC[NH-].[NH-]CC[NH-]`: the growth inhibition in test [1] is 14.8%; in test [2], -0.5%; in test [3], 10.2%; in test [4], 12.8%; in test [5], -2.75%; in test [6], 5.05%.
